Assay results: PubChem BioAssay (NCI)
This is part of a sample that, as a whole, favours compounds with a hit. Of some 83,000 tested, about 20% had one in any assay.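 Treatment: one concentration, 48 hours, 96-well format. Scoring: percent growth, with anything below 10 considered active.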 Activity calls are given as the source filed them.

The compounds below were run on SK-MEL-5 melanoma (assay: NCI-60 one-dose screen, 48 h (100 = growth as untreated, 0 = no growth, -100 = all killed)). Settings: 10 µM unless noted.
With `CCCCN1C=CCN(CCCC)C1` the growth was -6.08% (active).
For `Cc1nn(-c2ccccc2)c(Cl)c1/C=N\N=c1/sc2ccccc2n1C`, the growth was 104% (inactive).
`COc1cc(CC(=O)n2ncc3ccc(N)cc32)cc(OC)c1OC` was tested, and the growth was 92.9% (inactive).
For `Cn1cc(-c2nc(-c3c[nH]c4c(Cl)nccc34)cs2)c2cc(Br)ccc21`, the growth was 88% (inactive).
With `CCNc1nc2ccc(Nc3ccnc4cc(Cl)ccc34)cc2[nH]1` the growth was 82.6% (inactive).
For `Cc1ncc(C(=O)Nc2ccc(CN3CCN(C)CC3)c(C(F)(F)F)c2)cc1C#Cc1cnc(N)cc1C#N`, the growth was -100% (active).
In the case of `COc1cc(/C=C\c2cc(/C=C\c3ccc(O)c(OC)c3)n(C(=O)COc3ccccc3)n2)ccc1O`, the growth is reported as -28.8% (active).
With `C[C@H](c1nc2ccc(N)cc2[nH]1)[C@H]1CC[C@H]2[C@@H]3CCC4=CC(=O)CC[C@]4(C)[C@H]3CC[C@]12C` the growth was 81.3% (inactive).
With `CC(c1ccccc1)C(C(=O)c1ccccc1)c1ccccc1` (centres undefined) the growth was 98.5% (inactive).
For `N#CC1=C(N)Oc2c(ccc3ccccc23)C1c1ccccc1Cl` (centres undefined), the growth was 9.89% (active).
For `N#CC(C(=O)/C(=N/NC(=O)c1ccccc1O)C(C#N)c1ccccc1)c1ccccc1` (centres undefined), the growth was 81.7% (inactive).
`C[C@@H](Nc1ncnc2ccc(-c3cnc(N)nc3)cc12)c1ccc(F)cc1` was tested, and the growth was 73.2% (inactive).
With `Cc1cccc(C)c1N=c1oc2ccc(Cl)cc2nc1-c1ccccc1O` the growth was 91.3% (inactive).
In the case of `COc1cc(C2C3=C(COC3=O)N(CCO)c3cc4c(cc32)CCC4)cc(OC)c1OC` (centres undefined), the growth is reported as -60.3% (active).
In the case of `COc1cc2cc(Oc3cccc(NC(=O)Nc4cc(C(F)(F)F)cc(C(F)(F)F)c4)c3)c(C)nc2cc1OC`, the growth is reported as -58.5% (active).
`Cc1cc(Cl)nc(N(CCNc2ccnc3cc(Cl)ccc23)Cc2ccccn2)n1` was tested, and the growth was 41.3% (inactive).
In the case of `COc1ccc(C(=O)c2cc(OC)c(OC)c(OC)c2)cc1O`, the growth is reported as -59.7% (active).
With `N#C/C(=C\c1ccc([N+](=O)[O-])s1)c1nc2cc(Br)ccc2s1` the growth was -97.7% (active).
`Brc1ccc2[nH]cc(-c3cncn3CCc3ccccc3)c2c1` was tested, and the growth was 10.4% (inactive).
For `Cc1c(C)c([N+](=O)[O-])c(C)c([N+](=O)[O-])c1C`, the growth was 101% (inactive).
`COc1ccc(C(=O)CC#N)cc1` was tested, and the growth was 97.9% (inactive).
In the case of `O=C(/C=C/c1c(-c2ccc(Cl)cc2)nn(-c2ccccc2)c1C(F)(F)F)c1ccc(Cl)cc1`, the growth is reported as 85.3% (inactive).
With `Cc1ccc(NS(=O)(=O)c2ccc(-c3cnc(C4CC4)o3)cc2)cc1C(F)(F)F` the growth was 49% (inactive).
`CC(C)c1ccc(Nc2ccc3c(OCCCN4CCN(C)CC4)cccc3n2)cc1` was tested, and the growth was 58.3% (inactive).
With `CCN(c1ccccc1)S(=O)(=O)c1cc([N+](=O)[O-])ccc1Cl` the growth was 45.3% (inactive).
For `C=C1C(=O)O[C@H]2[C@H]1CC/C(CNS(=O)(=O)c1cccc3ccccc13)=C\CC[C@@]1(C)O[C@@H]21`, the growth was 41.4% (inactive).
For `COc1cc(C(=O)Nc2cc3c(cc2Oc2cc(C)cc(C)c2)C(=O)N(C)[C@@H](CC(=O)N(C)O)C(=O)N3)c(Br)c(OC)c1OC`, the growth was -71.7% (active).
`Cc1c2cc[nH]c(=O)c2c(C)c2c1[nH]c1cc(OCCN3CCN(C)CC3)ccc12` was tested, and the growth was 11.9% (inactive).
In the case of `Cn1cc(-c2csc(-c3c[nH]c4ccccc34)n2)c2ccnc(Cl)c21`, the growth is reported as 50% (inactive).
In the case of `COc1ccc2nc(-c3ccc(-c4noc(-c5cc(OC)c(OC)c(OC)c5)n4)cc3)[nH]c2c1`, the growth is reported as 45% (inactive).
For `Cn1cc(-c2nc(-c3c[nH]c4c(Cl)nccc34)cs2)c2cc(F)ccc21`, the growth was 94.5% (inactive).
For `O=C1NN(C(=O)c2ccccc2)C(c2ccc(Cl)c(Cl)c2)=C/C1=C\c1ccc([N+](=O)[O-])cc1`, the growth was 86.8% (inactive).
In the case of `COc1ccc(OC)c(CCn2cncc2-c2c[nH]c3ccccc23)c1`, the growth is reported as 49.7% (inactive).
For `N#Cc1c(-c2cccc([N+](=O)[O-])c2)nc(SCC(=O)c2ccc(Cl)cc2)[nH]c1=O`, the growth was 106% (inactive).
With `COC(=O)c1ccc2c(c1)[n+](=O)c(C(C)=O)c(C(F)(F)F)n2[O-]` the growth was -100% (active).
For `C#Cc1cccc(NC(=O)Nc2cccc(NC(=O)CCl)c2)c1`, the growth was -96% [8.25 µM] (active).
With `Cc1nc2sccn2c1-c1cn2ccsc2n1` the growth was 65.6% (inactive).

The compounds below were run on UACC-62 melanoma in the same assay as above. Settings: 10 µM unless noted.
`CCCCN1C=CCN(CCCC)C1` was tested, and the growth was 24.5% (inactive).
For `Cc1nn(-c2ccccc2)c(Cl)c1/C=N\N=c1/sc2ccccc2n1C`, the growth was 87.1% (inactive).
In the case of `COc1cc(CC(=O)n2ncc3ccc(N)cc32)cc(OC)c1OC`, the growth is reported as 92.9% (inactive).
In the case of `Cn1cc(-c2nc(-c3c[nH]c4c(Cl)nccc34)cs2)c2cc(Br)ccc21`, the growth is reported as 80.3% (inactive).
For `CCNc1nc2ccc(Nc3ccnc4cc(Cl)ccc34)cc2[nH]1`, the growth was 92.5% (inactive).
With `Cc1ncc(C(=O)Nc2ccc(CN3CCN(C)CC3)c(C(F)(F)F)c2)cc1C#Cc1cnc(N)cc1C#N` the growth was -83.7% (active).
For `COc1cc(/C=C\c2cc(/C=C\c3ccc(O)c(OC)c3)n(C(=O)COc3ccccc3)n2)ccc1O`, the growth was 4.88% (active).
With `C[C@H](c1nc2ccc(N)cc2[nH]1)[C@H]1CC[C@H]2[C@@H]3CCC4=CC(=O)CC[C@]4(C)[C@H]3CC[C@]12C` the growth was 85% (inactive).
With `CC(c1ccccc1)C(C(=O)c1ccccc1)c1ccccc1` (centres undefined) the growth was 94% (inactive).
For `N#CC1=C(N)Oc2c(ccc3ccccc23)C1c1ccccc1Cl` (centres undefined), the growth was 26.6% (inactive).
With `N#CC(C(=O)/C(=N/NC(=O)c1ccccc1O)C(C#N)c1ccccc1)c1ccccc1` (centres undefined) the growth was 21.7% (inactive).
For `C[C@@H](Nc1ncnc2ccc(-c3cnc(N)nc3)cc12)c1ccc(F)cc1`, the growth was 69.2% (inactive).
For `Cc1cccc(C)c1N=c1oc2ccc(Cl)cc2nc1-c1ccccc1O`, the growth was 81.3% (inactive).
For `COc1cc(C2C3=C(COC3=O)N(CCO)c3cc4c(cc32)CCC4)cc(OC)c1OC` (centres undefined), the growth was 31.2% (inactive).
`COc1cc2cc(Oc3cccc(NC(=O)Nc4cc(C(F)(F)F)cc(C(F)(F)F)c4)c3)c(C)nc2cc1OC` was tested, and the growth was -34.6% (active).
In the case of `Cc1cc(Cl)nc(N(CCNc2ccnc3cc(Cl)ccc23)Cc2ccccn2)n1`, the growth is reported as 66.3% (inactive).
For `COc1ccc(C(=O)c2cc(OC)c(OC)c(OC)c2)cc1O`, the growth was 45.2% (inactive).
For `N#C/C(=C\c1ccc([N+](=O)[O-])s1)c1nc2cc(Br)ccc2s1`, the growth was 17% (inactive).
For `Brc1ccc2[nH]cc(-c3cncn3CCc3ccccc3)c2c1`, the growth was 52.9% (inactive).
For `Cc1c(C)c([N+](=O)[O-])c(C)c([N+](=O)[O-])c1C`, the growth was 102% (inactive).
With `COc1ccc(C(=O)CC#N)cc1` the growth was 105% (inactive).
`O=C(/C=C/c1c(-c2ccc(Cl)cc2)nn(-c2ccccc2)c1C(F)(F)F)c1ccc(Cl)cc1` was tested, and the growth was 82.5% (inactive).
For `Cc1ccc(NS(=O)(=O)c2ccc(-c3cnc(C4CC4)o3)cc2)cc1C(F)(F)F`, the growth was 47.3% (inactive).
`CC(C)c1ccc(Nc2ccc3c(OCCCN4CCN(C)CC4)cccc3n2)cc1` was tested, and the growth was 1.02% (active).
In the case of `CCN(c1ccccc1)S(=O)(=O)c1cc([N+](=O)[O-])ccc1Cl`, the growth is reported as 57.5% (inactive).
For `C=C1C(=O)O[C@H]2[C@H]1CC/C(CNS(=O)(=O)c1cccc3ccccc13)=C\CC[C@@]1(C)O[C@@H]21`, the growth was 29% (inactive).
With `COc1cc(C(=O)Nc2cc3c(cc2Oc2cc(C)cc(C)c2)C(=O)N(C)[C@@H](CC(=O)N(C)O)C(=O)N3)c(Br)c(OC)c1OC` the growth was -69% (active).
`Cc1c2cc[nH]c(=O)c2c(C)c2c1[nH]c1cc(OCCN3CCN(C)CC3)ccc12` was tested, and the growth was 5.81% (active).
For `Cn1cc(-c2csc(-c3c[nH]c4ccccc34)n2)c2ccnc(Cl)c21`, the growth was 84.9% (inactive).
With `COc1ccc2nc(-c3ccc(-c4noc(-c5cc(OC)c(OC)c(OC)c5)n4)cc3)[nH]c2c1` the growth was 99.8% (inactive).
With `Cn1cc(-c2nc(-c3c[nH]c4c(Cl)nccc34)cs2)c2cc(F)ccc21` the growth was 97.5% (inactive).
`O=C1NN(C(=O)c2ccccc2)C(c2ccc(Cl)c(Cl)c2)=C/C1=C\c1ccc([N+](=O)[O-])cc1` was tested, and the growth was 70.3% (inactive).
For `COc1ccc(OC)c(CCn2cncc2-c2c[nH]c3ccccc23)c1`, the growth was 59.2% (inactive).
In the case of `N#Cc1c(-c2cccc([N+](=O)[O-])c2)nc(SCC(=O)c2ccc(Cl)cc2)[nH]c1=O`, the growth is reported as 93.6% (inactive).
For `COC(=O)c1ccc2c(c1)[n+](=O)c(C(C)=O)c(C(F)(F)F)n2[O-]`, the growth was -32.7% (active).
With `C#Cc1cccc(NC(=O)Nc2cccc(NC(=O)CCl)c2)c1` the growth was -61.6% [8.25 µM] (active).
For `Cc1nc2sccn2c1-c1cn2ccsc2n1`, the growth was 83.4% (inactive).
